In all, about 330,000 compounds went through this assay and about 3,800 (1.2%) were called active. Rule as the data show it: active = inhibition above about 15%; inconclusive = no clear call, values can overlap the other calls; inactive = below that. What follows is part of a selection rich in actives, with near analogues and random picks from the rest.
biological target: NAD-dependent protein deacylase sirtuin-5, mitochondrial (Homo sapiens) (UniProt Q9NXA8); assay: blockers of sirtuin-5 deacylase activity – biochemical, fluorescence imaging, single point, set 5, primary screen (AID 652115); conditions: Purified SirT5, succinyl-peptide AMC, trypsin-coupled fluorescence; at 15 µM; stronger effect = higher value
Sequence (Q9NXA8 whole entry, looked up): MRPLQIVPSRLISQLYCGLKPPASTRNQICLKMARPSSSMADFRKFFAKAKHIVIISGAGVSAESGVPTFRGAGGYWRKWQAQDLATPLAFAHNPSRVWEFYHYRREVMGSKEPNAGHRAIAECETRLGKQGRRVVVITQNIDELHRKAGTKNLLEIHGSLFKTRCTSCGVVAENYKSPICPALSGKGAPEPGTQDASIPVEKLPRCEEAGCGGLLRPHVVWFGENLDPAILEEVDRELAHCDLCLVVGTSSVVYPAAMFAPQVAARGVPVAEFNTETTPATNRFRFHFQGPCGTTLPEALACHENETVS

inhibition, active:
Cc1ccc(S(=O)(=O)N2C[C@@H]3CCCC[C@@H]3[C@@H](C)[C@H]2c2cn(Cc3ccccc3)c3ccc(F)cc23)cc1 26.5%
Cc1ccc(NC(=O)Cn2sc3ccccc3c2=O)cc1 19.6%
CN(C)S(=O)(=O)c1ccc(C(=O)NCCN=C2NS(=O)(=O)c3ccccc32)cc1 15.2%
CCN1/C(=C\c2ccc3ccccc3[n+]2CC)Sc2cc(C)ccc21 28.6%

inhibition, inactive:
O=C1NN(c2ccccc2)C(=O)/C1=C/c1ccc(-c2cccc(C(=O)O)c2)o1 8.67%
COCC#Cc1cnc2c(c1)C(=O)N([C@H](C)CO)C[C@H](C)[C@H](CN(C)C(=O)C1CCOCC1)O2 3.88%
CCNC(=O)C[C@H]1CC[C@@H]2[C@H](COC[C@H](O)CN2C(=O)Nc2c(C)noc2C)O1 -2.07%
CCC(=O)N1C[C@@H](C)[C@H](OC)CN(C)C(=O)c2ccc(NC(=O)c3ccc(F)cc3)cc2OC[C@@H]1C -5.95%
CCNC(=O)Nc1ccc2c(c1)C(=O)N(C)[C@H]1CC[C@H](CC(=O)NCC3CCCCC3)O[C@@H]1CO2 3.92%
C[C@@H]1CN([C@@H](C)CO)C(=O)c2c(c3ccccc3n2C)-c2ccccc2CO[C@@H]1CN(C)S(=O)(=O)c1ccc(F)cc1 3.02%
C[C@@H]1CCCCO[C@H](CN(C)Cc2ccc(C(F)(F)F)cc2)[C@H](C)CN([C@H](C)CO)C(=O)c2cc(NC(=O)Nc3ccc(F)cc3)ccc2O1 5.62%
COCC#Cc1cnc2c(c1)C(=O)N([C@H](C)CO)C[C@H](C)[C@H](CN(C)C(=O)CCN1CCCCC1)O2 9.41%
CO[C@@H]1CN(C)C(=O)c2cc(NC(=O)CC(F)(F)F)ccc2OC[C@H](C)N(S(=O)(=O)c2cn(C)cn2)C[C@H]1C 1.11%
CCCN1C[C@@H](C)[C@@H](OC)CN(C)C(=O)c2cc(NC(=O)NC3CCCCC3)ccc2OC[C@H]1C 0.947%
O=C(C[C@@H]1CC[C@@H]2[C@H](COC[C@H](O)CN2Cc2cccc(F)c2)O1)NCc1ccncc1 -0.883%
Cc1ccc(C(=O)N/C(=C\c2ccc(F)cc2)C(=O)NCCN2CCOCC2)cc1 -1.92%
O=C(NC(c1ccc(-c2ccccc2)cc1)c1cnccn1)C1CCN(CCOc2ccc(Cl)cc2Cl)CC1 (stereo not drawn) -0.795%
CC(C)CCC(C)NC(=O)c1ccc2nccnc2c1 (stereo not drawn) 7.36%
COc1cc(/C=C2\C(=N)N3N=C(CC(=O)N4CCOCC4)SC3=NC2=O)cc(OC)c1OC -5.1%
C[C@H](CO)N1C[C@H](C)[C@@H](CN(C)S(=O)(=O)c2ccccc2)Oc2ccc(NC(=O)Nc3ccc(F)cc3)cc2CC1=O 3.49%
COc1ccccc1OCc1nnc(SCC(N)=O)n1-c1ccccc1 -0.045%
COCC(=O)N[C@@H]1C[C@@H]2O[C@@H](CO)CC[C@@H]2O[C@@H]1CCc1ccc(-c2ccccc2)cc1 -3.27%
